This assay concerns the target Glucose transporter (Leishmania mexicana) (UniProt O61059). Briefly: ST_JUDE_LEISH: Cytotoxicity at 2uM final concentration against transgenic Leishmania Mexicana promastigotes LmGT2 that are glucose transport deficient and complemented with the L. Mexicana glucose transporter 2. Activity is measured by DNA content using SYBR green in vitro. Format: functional.
With `O=C(Nc1ccc([N+](=O)[O-])cc1O)Nc1ccccc1Oc1ccccc1`, the inhibition (usually the relative decrease from the control value, in per cent) is -0.04%.

On to `Cc1cc(-c2ccc(NC(=O)N3CCc4cc(Br)c(N5CCN(C)CC5)cc43)cc2)ccc1C#N`, for which the inhibition worked out at 8.55%.

With `Cc1ccccc1C1CCN(C2CCC(NC(=O)/C=C/c3ccc(Cl)cc3)CC2)CC1` (stereo unspecified), the inhibition amounted to 2.42%.

Take `CC1(C)NC(N)=NC(=N)N1OCc1cccc(Cl)c1Cl`: the inhibition was determined as 2.46%.

With `CCN(CC)CCCNc1nccc(N(C)c2ccc(NC(=O)Nc3cc(C(F)(F)F)ccc3F)cc2)n1`, the inhibition was found to be 11.9%.

In the case of `CCCCN(CCCC)CCCN(CCCN(CCCC)CCCC)c1cc(C)nc(Nc2ccc(Cl)cc2)n1`, the inhibition was 0.44%.

In the case of `COc1ccc(CCC(C)N2CC(N)C(c3cn(C)c4cnccc34)C2)cc1` (stereo unspecified), the inhibition stood at 7.69%.

With `N=C(N)Nc1nc(-c2cccc(NC(=O)Cc3ccccc3)c2)cs1`, the inhibition amounted to 3.44%.

With `COc1ccc(-c2c3c(=O)n(C)c(=O)n(C)c3c3nnc4ccccc4n23)cc1`, the inhibition was 1.3%.

For the compound `CC(C)=CCc1c(-c2ccc(O)cc2O)oc2c3c(cc(O)c2c1=O)OC(C)(C)C=C3`, the inhibition worked out at 6.57%.

For `Cc1cc(F)ccc1[C@H]1C[C@H](N2CCOCC2)CCN1C(=O)N(C)[C@@H](C)c1cc(C(F)(F)F)cc(C(F)(F)F)c1`, the inhibition is -0.74%.

Consider `CCOc1cc(Cc2cnc(N)nc2N)ccc1OC`, for which the inhibition is -0.73%.

On to `O=C(Nc1cccc(N2CCC(NCc3cnn(-c4cccc(F)c4)c3)CC2)c1)c1ccncc1`, for which the inhibition is -0.33%.

Turning to `CCCCC(CC)NC(=O)[C@H]1CNCCN1C(=O)CCCc1ccccc1` (stereo partly specified), the inhibition is -0.61%.

With `CCOc1ccc(C(C)NC(=O)C2COc3ccccc3O2)cc1OCC` (stereo unspecified), the inhibition was found to be 2.93%.

`CC(CC(=O)NCC1(c2ccc(F)cc2Cl)CCOCC1)C(=O)c1ccc(Cl)cc1` (stereo unspecified): the inhibition stood at 1.88%.

Values taken from ChEMBL document CHEMBL3433997, “St. Jude Leishmania screening dataset” (2016).
